# PubChem BioAssay AID1159580 (chemical genetic matrix, 2015)
# “And” between values parts separate entries of the source, which are not always exact repeats. Equal entries are not always repeated. Among all 5,500 compounds or so, about 2,000 (36%) were called active. Inconclusive results (about 18%) are left out. The list shows a part of the results. Values without a mark were called inactive. Cut-off read from the data, not from the text of the source: active = normalized growth mostly below about 0.91 (no sharp cut-off); inconclusive = no clear call, values can overlap the other calls; inactive = mostly above about 0.92.
# Experiment: chemical genetic growth profiling, strain panel (AID 1159580);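 note: tested at 20 µM; growth read once vehicle control cultures reached saturation at 30 °C; 1 = growth at the plate median or of vehicle wells; lower values mean less growth of the strain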
# Details: S. cerevisiae deletion strains, growth OD
smiles,measurement,setting,value
CCn1cc(C(=O)O)c(=O)c2ccc(C)nc21,normalized growth,"locus YAL013W, strain DEP1, hits give low values",0.938 and 0.977
same,normalized growth,"locus YAL021C, strain ccr4, hits give low values",0.805 (active)
same,normalized growth,"locus YAL026C, strain drs2, hits give low values",0.855 (active)
same,normalized growth,"locus YAL030W, strain snc1, hits give low values",0.917 (active)
same,normalized growth,"locus YAL040C, strain CLN3, hits give low values",0.961
same,normalized growth,"locus YBL061C, strain skt5, hits give low values",0.928
same,normalized growth,"locus YBR009C, strain hhf1, hits give low values",0.947
same,normalized growth,"locus YBR021W, strain FUR4, hits give low values",1.09
same,normalized growth,"locus YBR023C, strain chs3, hits give low values",0.945
same,normalized growth,"locus YBR171W, strain sec66, hits give low values",0.931
same,normalized growth,"locus YBR229C, strain ROT2, hits give low values",0.914 (active)
same,normalized growth,"locus YBR231C, strain swc5, hits give low values",0.936
same,normalized growth,"locus YBR279W, strain paf1, hits give low values",0.924 (active)
same,normalized growth,"locus YCL011C, strain gbp2, hits give low values",0.939
same,normalized growth,"locus YCL016C, strain dcc1, hits give low values",0.945
same,normalized growth,"locus YCL029C, strain bik1, hits give low values",0.935
same,normalized growth,"locus YCL061C, strain MRC1 (second series), hits give low values",0.961
same,normalized growth,"locus YCL061C, strain MRC1, hits give low values",0.936
same,normalized growth,"locus YCL069W, strain vba3, hits give low values",0.943
same,normalized growth,"locus YCR088W, strain abp1, hits give low values",0.953
same,normalized growth,"locus YDL005C, strain med2, hits give low values",0.983
same,normalized growth,"locus YDL035C, strain GPR1, hits give low values",0.963
same,normalized growth,"locus YDL040C, strain nat1, hits give low values",0.923 (active)
same,normalized growth,"locus YDL074C, strain BRE1, hits give low values",1.06
same,normalized growth,"locus YDL101C, strain DUN1, hits give low values",0.941
same,normalized growth,"locus YDL134C, strain PPH21, hits give low values",0.912
same,normalized growth,"locus YDL185W, strain tfp1, hits give low values",0.924
same,normalized growth,"locus YDL192W, strain arf1, hits give low values",0.9 (active)
same,normalized growth,"locus YDR001C, strain nth1, hits give low values",0.94
same,normalized growth,"locus YDR069C, strain doa4, hits give low values",0.932
same,normalized growth,"locus YDR101C, strain arx1, hits give low values",0.92
same,normalized growth,"locus YDR137W, strain rgp1, hits give low values",0.345 (active)
same,normalized growth,"locus YDR150W, strain NUM1, hits give low values",0.936 and 0.96
same,normalized growth,"locus YDR159W, strain sac3, hits give low values",1.07
same,normalized growth,"locus YDR162C, strain NBP2, hits give low values",0.936
same,normalized growth,"locus YDR195W, strain ref2",0.691 (active)
same,normalized growth,"locus YDR297W, strain sur2, hits give low values",0.928
same,normalized growth,"locus YDR318W, strain mcm21, hits give low values",0.963
same,normalized growth,"locus YDR334W, strain swr1, hits give low values",0.916
same,normalized growth,"locus YDR335W, strain msn5, hits give low values",0.937
same,normalized growth,"locus YDR363W, strain ESC2, hits give low values",0.965
same,normalized growth,"locus YDR388W, hits give low values",0.941
same,normalized growth,"locus YDR392W, strain spt3, hits give low values",1.03
same,normalized growth,"locus YDR502C, strain sam2, hits give low values",0.961
same,normalized growth,"locus YEL003W, strain gim4, hits give low values",0.939
same,normalized growth,"locus YEL037C, strain rad23, hits give low values",0.926
same,normalized growth,"locus YEL061C, strain CIN8 (second series), hits give low values",0.935
same,normalized growth,"locus YEL061C, strain CIN8, hits give low values",0.946
same,normalized growth,"locus YER002W, strain NOP16, hits give low values",0.958
same,normalized growth,"locus YER015W, strain faa2, hits give low values",0.947
same,normalized growth,"locus YER016W, strain bim1, hits give low values",0.924
same,normalized growth,"locus YER110C, hits give low values",0.9
same,normalized growth,"locus YER111C, strain swi4, hits give low values",0.966
same,normalized growth,"locus YER155C, strain BEM2 (second series), hits give low values",0.943
same,normalized growth,"locus YER155C, strain BEM2, hits give low values",0.951
same,normalized growth,"locus YER167W, strain BCK2, hits give low values",0.988
same,normalized growth,"locus YFR010W, strain ubp6, hits give low values",0.974
same,normalized growth,"locus YGL078C, strain dbp3, hits give low values",0.947
same,normalized growth,"locus YGL086W, strain mad1, hits give low values",0.954
same,normalized growth,"locus YGL167C, strain pmr1, hits give low values",0.912 (active)
same,normalized growth,"locus YGL173C, strain kem1, hits give low values",0.799 (active)
same,normalized growth,"locus YGL227W, strain vid30, hits give low values",0.939
same,normalized growth,"locus YGL240W, strain doc1, hits give low values",0.834 (active)
same,normalized growth,"locus YGL248W, strain PDE1, hits give low values",0.906
same,normalized growth,"locus YGL253W, strain hxk2, hits give low values",0.957
same,normalized growth,"locus YGR078C, strain PAC10, hits give low values",0.997
same,normalized growth,"locus YGR135W, strain pre9, hits give low values",0.916
same,normalized growth,"locus YGR229C, strain SMI1, hits give low values",1 and 0.98
same,normalized growth,"locus YHR013C, strain ard1, hits give low values",1.02
same,normalized growth,"locus YHR027C, strain rpn1, hits give low values",0.938
same,normalized growth,"locus YHR030C, strain SLT2, hits give low values",0.921 and 0.918
same,normalized growth,"locus YHR079C, strain IRE1 (second series), hits give low values",0.932
same,normalized growth,"locus YHR079C, strain IRE1, hits give low values",0.97
same,normalized growth,"locus YHR094C, strain hxt1, hits give low values",0.923 (active)
same,normalized growth,"locus YHR129C, strain ARP1, hits give low values",0.918 (active)
same,normalized growth,"locus YHR142W, strain chs7, hits give low values",0.979
same,normalized growth,"locus YHR200W, strain rpn10, hits give low values",0.963
same,normalized growth,"locus YIL066C, strain RNR3, hits give low values",0.972
same,normalized growth,"locus YIL073C, strain SPO22, hits give low values",0.97
same,normalized growth,"locus YIL125W, strain kgd1, hits give low values",0.951
same,normalized growth,"locus YIR030C, strain dcg1, hits give low values",0.914 (active)
same,normalized growth,"locus YJL092W, strain hpr5, hits give low values",0.961
same,normalized growth,"locus YJL095W, strain BCK1 (second series), hits give low values",0.942
same,normalized growth,"locus YJL095W, strain BCK1, hits give low values",0.949 and 0.948
same,normalized growth,"locus YJL115W, strain asf1, hits give low values",0.956
same,normalized growth,"locus YJL129C, strain trk1, hits give low values",0.972
same,normalized growth,"locus YJL134W, strain LCB3, hits give low values",0.92 (active)
same,normalized growth,"locus YJL154C, strain vps35, hits give low values",0.959
same,normalized growth,"locus YJL164C, strain tpk1, hits give low values",0.946
same,normalized growth,"locus YJL166W, strain qcr8, hits give low values",0.94
same,normalized growth,"locus YJL168C, strain set2, hits give low values",0.895 (active)
same,normalized growth,"locus YJL187C, strain SWE1 (second series), hits give low values",0.93
same,normalized growth,"locus YJR043C, strain POL32, hits give low values",0.967
same,normalized growth,"locus YJR066W, strain TOR1, hits give low values",0.899
same,normalized growth,"locus YJR075W, strain HOC1, hits give low values",0.972 and 0.961
